Experimental data as given in PubChem BioAssay (EPA / NIEHS).
Calls of active or inactive are those of the source. The calls were made as follows: active = hit-call score of the fitted dose curve at least 0.9, where 1 is the maximum; inactive = score below 0.9.

How the values were obtained:
[1] = ATG_CRE_CIS: Attagene CIS-FACTORIAL HepG2 Assay for human cAMP Responsive Element (CRE) binding protein 3 (AID 2282926); details: HepG2 CRE cis-reporter, Attagene multiplexed mRNA; actives raise or lower the signal
How it was run: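 Transfected HepG2 were treated for 24 hours, then RNA was extracted and reporter cDNA amplified with sequence-specific primers. Labelled fragments were separated by capillary electrophoresis, and the CRE signal was fitted bidirectionally with DMSO as baseline.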

[2] = molecular target: CCAAT/enhancer-binding protein beta (Homo sapiens) (UniProt P17676); test: ATG_C_EBP_CIS: Attagene CIS-FACTORIAL HepG2 Assay for human CCAAT/Enhancer Binding Protein (C/EBP) beta (AID 2282927); details: HepG2 Attagene cis-factorial transcription factor reporter; actives raise or lower the signal
Sequence of CCAAT/enhancer-binding protein beta (Homo sapiens) (P17676 whole entry, looked up): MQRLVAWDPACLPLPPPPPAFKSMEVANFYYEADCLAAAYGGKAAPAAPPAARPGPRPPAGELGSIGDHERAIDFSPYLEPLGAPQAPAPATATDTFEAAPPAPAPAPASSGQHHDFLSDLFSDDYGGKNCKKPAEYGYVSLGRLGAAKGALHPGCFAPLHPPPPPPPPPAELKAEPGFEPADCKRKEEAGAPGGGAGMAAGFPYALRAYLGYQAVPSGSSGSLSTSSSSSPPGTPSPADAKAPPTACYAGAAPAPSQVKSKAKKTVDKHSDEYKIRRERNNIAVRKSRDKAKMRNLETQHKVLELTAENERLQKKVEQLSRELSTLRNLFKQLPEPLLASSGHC
How it was run: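 Following a 24 h incubation with test chemical, transfected HepG2 cells yielded RNA whose reporter transcripts were quantified by RT-PCR and fluorescent capillary electrophoresis, with DMSO serving as baseline for bidirectional fitting.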

[3] = ATG_CMV_CIS: Attagene CIS-FACTORIAL HepG2 Assay for human CMV (Internal Marker) (AID 2282928); details: HepG2 CMV promoter reporter, transcription factor profiling; actives raise or lower the signal;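 also: endpoint acts as a background internal control marker rather than a target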
How it was run: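 Cell system: HepG2, transiently transfected multiple reporter units under cis promoters. Exposure: 24 h. Detection: RT-PCR, FAM labeling, HpaI digestion, capillary electrophoresis. Analysis: bidirectional, DMSO baseline.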

[4] = ATG_DR4_LXR_CIS: Attagene CIS-FACTORIAL HepG2 Assay for human Liver X Receptor (LXR), DR4 submotif (AID 2282929); details: HepG2 Attagene DR4 cis-reporter, mRNA transcription; actives raise or lower the signal
How it was run: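 Fluorescence intensity of labelled reporter cDNA fragments, separated by capillary electrophoresis, gives the signal. HepG2 cells bearing cis-regulated reporter constructs were treated 24 h; activity fitted bidirectionally relative to DMSO negative control.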

[5] = molecular target: Aryl hydrocarbon receptor (Homo sapiens) (UniProt P35869); test: ATG_Ahr_CIS: Attagene CIS-FACTORIAL HepG2 Assay for human Aryl Hydrocarbon Receptor (Ahr) (AID 2282930); details: HepG2 AhR cis-factorial reporter transcription; actives raise or lower the signal
Sequence of Aryl hydrocarbon receptor (Homo sapiens) (P35869 whole entry, looked up): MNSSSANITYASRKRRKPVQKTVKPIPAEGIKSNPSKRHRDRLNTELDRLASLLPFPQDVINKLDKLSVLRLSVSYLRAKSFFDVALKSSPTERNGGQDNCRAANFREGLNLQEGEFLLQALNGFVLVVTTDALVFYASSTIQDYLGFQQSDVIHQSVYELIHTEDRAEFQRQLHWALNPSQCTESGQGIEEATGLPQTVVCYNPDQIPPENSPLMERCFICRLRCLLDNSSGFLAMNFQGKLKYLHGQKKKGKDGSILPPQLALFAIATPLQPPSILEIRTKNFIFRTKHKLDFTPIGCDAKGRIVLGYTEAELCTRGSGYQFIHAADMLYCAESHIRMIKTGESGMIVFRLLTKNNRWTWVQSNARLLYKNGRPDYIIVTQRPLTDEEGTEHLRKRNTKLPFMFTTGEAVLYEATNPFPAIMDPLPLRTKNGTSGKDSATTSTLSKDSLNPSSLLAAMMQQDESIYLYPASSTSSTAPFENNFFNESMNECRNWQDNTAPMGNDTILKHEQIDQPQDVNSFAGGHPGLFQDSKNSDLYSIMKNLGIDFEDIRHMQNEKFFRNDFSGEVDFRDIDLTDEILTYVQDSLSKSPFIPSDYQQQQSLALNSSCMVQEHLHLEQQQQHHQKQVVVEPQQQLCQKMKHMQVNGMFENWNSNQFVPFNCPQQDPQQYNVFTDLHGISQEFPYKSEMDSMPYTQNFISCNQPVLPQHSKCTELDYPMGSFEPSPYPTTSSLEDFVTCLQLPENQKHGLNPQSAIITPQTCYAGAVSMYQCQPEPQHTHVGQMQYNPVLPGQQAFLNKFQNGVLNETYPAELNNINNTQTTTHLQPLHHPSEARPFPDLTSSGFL
How it was run: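 Values derive from bidirectional fitting against DMSO negative control. Underlying signal: cis-element reporter mRNA in transiently transfected HepG2, harvested 24 h post-dose and measured by RT-PCR plus capillary electrophoresis.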

[6] = ATG_AP_1_CIS: Attagene CIS-FACTORIAL HepG2 Assay for human Activator Protein 1 (AP-1) (AID 2282931); details: HepG2 Attagene cis-factorial AP-1 reporter mRNA; actives raise or lower the signal
How it was run: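 Multiplexed HepG2 reporter assay, 24 h dosing. mRNA induction detected by RT-PCR plus capillary electrophoresis. Activity fitted in both directions against DMSO.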

[7] = ATG_AP_2_CIS: Attagene CIS-FACTORIAL HepG2 Assay for human Activator Protein 2 (AP-2) (AID 2282932); details: HepG2 AP-2 cis-reporter, Attagene transcription factor profiling; actives raise or lower the signal
How it was run: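 Bidirectional curve fitting against DMSO was applied to reporter mRNA signals from HepG2 cells 24 h after dosing. Cis-promoter reporter units, transiently transfected, were read by RT-PCR plus capillary electrophoresis.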

[8] = ATG_BRE_CIS: Attagene CIS-FACTORIAL HepG2 Assay for human Bone Morphogenetic Protein (BMP) Response Element (BRE) (AID 2282933); details: HepG2 BMP response element reporter, Attagene transcription factor profiling; actives raise or lower the signal
How it was run: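 Multiplexed cis-reporter assay, HepG2, 24 h exposure. mRNA from reporter units quantified via RT-PCR/CE; DMSO baseline; bidirectional curve fit.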

[9] = molecular target: Transcription factor E2F1 (Homo sapiens) (UniProt Q01094); test: ATG_E2F_CIS: Attagene CIS-FACTORIAL HepG2 Assay for human E2F Transcription Factor 1 (AID 2282935); details: HepG2 Attagene cis-reporter, E2F reporter RNA transcripts; actives raise or lower the signal
Sequence of Transcription factor E2F1 (Homo sapiens) (Q01094 whole entry, looked up): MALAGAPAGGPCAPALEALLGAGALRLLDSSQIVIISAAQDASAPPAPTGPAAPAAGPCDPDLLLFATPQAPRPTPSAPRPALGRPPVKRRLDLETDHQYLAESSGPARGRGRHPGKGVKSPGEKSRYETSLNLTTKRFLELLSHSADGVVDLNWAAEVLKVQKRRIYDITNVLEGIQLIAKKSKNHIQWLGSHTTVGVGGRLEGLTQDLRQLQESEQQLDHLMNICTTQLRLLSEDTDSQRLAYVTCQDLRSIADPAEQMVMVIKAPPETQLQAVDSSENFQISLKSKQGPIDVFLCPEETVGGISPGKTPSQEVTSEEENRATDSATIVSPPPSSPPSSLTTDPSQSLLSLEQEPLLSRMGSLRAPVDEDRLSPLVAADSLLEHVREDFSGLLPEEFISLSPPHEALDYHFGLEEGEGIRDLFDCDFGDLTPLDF
How it was run: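 Multiplexed cis-reporter assay: HepG2, transient transfection, 24 h dosing, mRNA quantitation by labeled RT-PCR and CE.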

[10] = ATG_E_Box_CIS: Attagene CIS-FACTORIAL HepG2 Assay for human Enhancer Box (E-box) (AID 2282936); details: HepG2 E-box cis-reporter transcription, actives raise or lower the signal
How it was run: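 Multiplexed CIS reporter system in transiently transfected HepG2 cells measures native transcription factor activity. Reporter RNA after 24 h exposure is profiled by RT-PCR-capillary electrophoresis.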

[11] = ATG_M_61_CIS: Attagene CIS-FACTORIAL HepG2 Assay for M61 Transcription Factor (Internal Marker) (AID 2282937); details: HepG2 Attagene CIS-FACTORIAL M61 internal marker reporter; actives raise or lower the signal
How it was run: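 Endogenous transcription factor activity in HepG2 is read through transiently transfected cis-element reporter units. After 24 h dosing, RNA undergoes reverse transcription, PCR and primer extension with 6-FAM before capillary electrophoresis; DMSO-referenced bidirectional fit.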

[12] = ATG_EGR_CIS: Attagene CIS-FACTORIAL HepG2 Assay for human Early Growth Response 1 (EGR1) (AID 2282938); details: HepG2 Attagene CIS-FACTORIAL EGR reporter mRNA; actives raise or lower the signal
How it was run: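 Activity is taken as induction or loss of reporter mRNA versus DMSO, fitted bidirectionally. Transcripts from cis-regulated reporter units in transiently transfected HepG2 were measured after 24 h by RT-PCR with capillary electrophoresis.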

[13] = ATG_M_19_CIS: Attagene CIS-FACTORIAL HepG2 Assay for M19 Transcription Factor (Internal Marker) (AID 2282939); details: HepG2 Attagene CIS-FACTORIAL M19 internal marker reporter; actives raise or lower the signal
How it was run: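 Signals come from fluorescence of labelled reporter-specific PCR fragments resolved by capillary electrophoresis, following 24 h treatment of HepG2 cells transfected with cis-promoter reporter units; activity was fitted in both directions relative to DMSO.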

[14] = ATG_ERE_CIS: Attagene CIS-FACTORIAL HepG2 Assay for Estrogen Response Element (ERE) (AID 2282940); details: HepG2 ERE cis-reporter, Attagene RNA transcript; actives raise or lower the signal
How it was run: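 Fluorescence of capillary-separated, FAM-labelled reporter cDNA fragments indicates reporter mRNA levels in HepG2 cells exposed to chemicals for 24 h. Transient transfection with cis-regulated units; data fitted in both directions against DMSO.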

[15] = ATG_Ets_CIS: Attagene CIS-FACTORIAL HepG2 Assay for human Erythroblast Transformation Specific (ETS) (AID 2282941); details: HepG2 ETS cis-reporter transcription, actives raise or lower the signal
How it was run: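 After transient cis-reporter transfection, HepG2 cells receive test chemical for 24 h. Reporter mRNA levels, measured by RT-PCR and capillary electrophoresis fluorescence, are analysed bidirectionally relative to the DMSO baseline.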

[16] = molecular target: Hepatocyte nuclear factor 3-beta (Homo sapiens) (UniProt Q9Y261); test: ATG_FoxA2_CIS: Attagene CIS-FACTORIAL HepG2 Assay for human Forkhead box A2 (FOXA2) (AID 2282942); details: HepG2 cis-reporter transcription factor activity, 24 h; actives raise or lower the signal
Sequence of Hepatocyte nuclear factor 3-beta (Homo sapiens) (Q9Y261 whole entry, looked up): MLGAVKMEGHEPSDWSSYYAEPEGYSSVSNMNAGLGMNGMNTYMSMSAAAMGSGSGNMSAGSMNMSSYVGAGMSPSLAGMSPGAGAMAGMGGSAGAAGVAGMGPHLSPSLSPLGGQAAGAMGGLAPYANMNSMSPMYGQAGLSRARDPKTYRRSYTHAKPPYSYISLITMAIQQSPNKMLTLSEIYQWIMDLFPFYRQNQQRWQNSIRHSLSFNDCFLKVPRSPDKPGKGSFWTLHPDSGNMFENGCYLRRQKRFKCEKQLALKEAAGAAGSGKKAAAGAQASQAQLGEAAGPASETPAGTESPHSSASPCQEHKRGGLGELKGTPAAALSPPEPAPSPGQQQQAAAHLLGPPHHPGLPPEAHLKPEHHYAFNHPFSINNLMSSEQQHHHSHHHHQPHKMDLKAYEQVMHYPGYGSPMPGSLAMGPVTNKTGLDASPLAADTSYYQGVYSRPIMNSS
How it was run: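 Reporter transcript induction is measured by fluorescence after capillary electrophoresis of RT-PCR products from HepG2 cells exposed 24 h. Cis-regulated reporter units report endogenous factor activity; curves fitted both directions against DMSO.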

[17] = ATG_FoxO_CIS: Attagene CIS-FACTORIAL HepG2 Assay for human Forkhead box O (FoxO) (AID 2282943); details: HepG2 Attagene cis-reporter, FoxO element, mRNA; actives raise or lower the signal
How it was run: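 Values reflect reporter mRNA induction or loss in HepG2 cells 24 h post-dosing, fitted bidirectionally with DMSO as negative control and baseline. Detection used RT-PCR and fluorescence capillary electrophoresis.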

[18] = ATG_GATA_CIS: Attagene CIS-FACTORIAL HepG2 Assay for human GATA Binding Protein (AID 2282944); details: HepG2 GATA cis-element reporter, Attagene multiplex mRNA; actives raise or lower the signal
How it was run: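 After transfecting HepG2 cells with multiple cis-regulated reporter units, chemicals are dosed for 24 h; isolated RNA undergoes RT-PCR and fluorescent labeling before capillary electrophoresis, with activity expressed against DMSO.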

[19] = ATG_GLI_CIS: Attagene CIS-FACTORIAL HepG2 Assay for human Zinc Finger Protein GLI1 (AID 2282945); details: HepG2, Attagene cis-factorial reporter mRNA, GLI element; actives raise or lower the signal
How it was run: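 HepG2 cells transiently transfected with cis-promoter multiplexed reporter units report endogenous transcription factor activity. After 24 h chemical exposure, reporter mRNA was quantified by RT-PCR, 6-FAM labelling, HpaI digestion and capillary electrophoresis, with bidirectional fitting against DMSO.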

[20] = molecular target: Retinoic acid receptor alpha (Homo sapiens) (UniProt P10276); test: ATG_DR5_RAR_CIS: Attagene CIS-FACTORIAL HepG2 Assay for human Retinoic Acid Receptor Alpha (RARE), DR5 submotif (AID 2282934); details: HepG2 Attagene cis-factorial RARE DR5 reporter, mRNA; actives raise or lower the signal
Sequence of Retinoic acid receptor alpha (Homo sapiens) (P10276 whole entry, looked up): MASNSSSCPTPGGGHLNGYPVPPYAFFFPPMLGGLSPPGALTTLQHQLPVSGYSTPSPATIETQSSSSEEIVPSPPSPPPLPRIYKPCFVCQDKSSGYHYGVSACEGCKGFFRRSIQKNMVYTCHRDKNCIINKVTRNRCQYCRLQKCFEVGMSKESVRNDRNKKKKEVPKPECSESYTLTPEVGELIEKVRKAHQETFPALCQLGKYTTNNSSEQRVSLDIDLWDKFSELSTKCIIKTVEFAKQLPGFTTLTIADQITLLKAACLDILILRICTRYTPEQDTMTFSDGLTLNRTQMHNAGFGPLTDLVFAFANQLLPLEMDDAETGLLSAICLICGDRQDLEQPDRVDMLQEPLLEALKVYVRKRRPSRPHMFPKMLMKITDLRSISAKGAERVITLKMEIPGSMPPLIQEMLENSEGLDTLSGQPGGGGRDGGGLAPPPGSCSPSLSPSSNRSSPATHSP
How it was run: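 Endpoint fitted in both directions relative to DMSO as negative control. It reflects DR5 cis-element reporter mRNA induction in transiently transfected HepG2 cells, measured 24 h after dosing through RT-PCR and fluorescent capillary electrophoresis.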

Measured: AC50

Cc1ccc(S)cc1
active: [3] 34.4 µM | [4] 59.7 µM | [6] 119 µM | [8] 100 µM
not listed: [20]
inactive: all other assays above

CCCCCCCCC
active: [14] 63.2 µM
not listed: [18] | [20]
inactive: all other assays above

CCOC(=O)c1ccccc1OC
not listed: [9] | [14]
inactive: all other assays above

CCN(CC)CCOC(=O)c1ccc(N)cc1
not listed: [9] | [14] | [15]
inactive: all other assays above

OCC(CO)(CO)COCC(CO)(CO)CO
not listed: [18] | [20]
inactive: all other assays above

Clc1sc(Cl)c(Cl)c1Cl
not listed: [20]
inactive: all other assays above

Nc1cccc(S(=O)(=O)c2cccc(N)c2)c1
not listed: [20]
inactive: all other assays above

CC(=O)OCCOC(C)=O
not listed: [20]
inactive: all other assays above

O=C(COc1ccc(Cl)cc1)N1CCN(Cc2ccc3c(c2)OCO3)CC1
active: [3] 24.9 µM | [8] 93.6 µM | [12] 32.1 µM
not listed: [18] | [20]
inactive: all other assays above

CCCCCCCCCCCCCCCC(=O)OC[C@H](O)[C@H]1OC(=O)C(O)=C1O
active: [1] 29.3 µM | [2] 67.7 µM | [4] 76.2 µM | [5] 78 µM | [8] 9.68 µM | [16] 159 µM
not listed: [18] | [20]
inactive: all other assays above

OCCCCCO
not listed: [20]
inactive: all other assays above

O=Cc1ccc(F)cc1
not listed: [20]
inactive: all other assays above

C/C=C(\C)C(=O)OCc1ccccc1
not listed: [9] | [14] | [15]
inactive: all other assays above

CO[Si](C)(OC)c1ccccc1
active: [5] 130 µM
not listed: [20]
inactive: all other assays above

Cc1ccc2n[nH]nc2c1
active: [5] 16.3 µM
not listed: [20]
inactive: all other assays above
